PubChem BioAssay (EPA / NIEHS)
“And” between values parts separate entries of the source, which are not always exact repeats. Identical values can stand only once. Inconclusive results are not listed. Some structures have more than one record in an assay (separate samples or runs), and their calls can disagree. The source made the active and inactive calls. How the source made its calls: active means hit-call score of the fitted dose curve at least 0.9, where 1 is the maximum; inconclusive means response in the unintended direction; inactive means score below 0.9.

What follows are molecules tested against Retinoic acid receptor RXR-alpha (Homo sapiens) (UniProt P19793) (assay: OT_NURR1_NURR1RXRa_1440: Odyssey Thera (OT) 24-hour HEK293T Protein Complementation Assay for Nurr1/retinoid X receptor (RXR) (AID 2283386)).
Method: OT_NURR1_NURR1RXRa_1440 is a cell-based assay that uses HEK293T, a human kidney cell line, with measurements taken at 24 hours after chemical dosing in a 384-well plate.OT_NURR1_NURR1RXRa_1440 is one of one assay component(s) measured or calculated from the OT_NURR1_NURR1RXRa_1440 assay. It is designed to make measurements of protein fragment complementation, a form of binding reporter, as detected with fluorescence intensity signals by Protein-fragment Complementation technology.Data from the assay component OT_NURR1_NURR1RXRa_1440 was analyzed into 1 assay endpoint. This assay endpoint, OT_NURR1_NURR1RXRa_1440, was analyzed in the positive analysis fitting direction relative to DMSO as the negative control and baseline of activity. Using a type of binding reporter, measures of receptor for gain-of-signal activity can be used to understand the binding at the pathway-level as they relate to the gene RXRA. Furthermore, this assay endpoint can be referred to as a primary readout, because the performed assay has only produced 1 assay endpoint. To generalize the intended target to other relatable targets, this assay endpoint is annotated to the nuclear receptor intended target family, where the subfamily is non-steroidal.
Protein-fragment complementation assay, or PCA, is a method for the identification and quantification of protein-protein interactions. In the PCA, the proteins of interest ("bait" and "prey") are each covalently linked to fragments of a third protein (e.g. DHFR, which acts as a "reporter"). Interaction between the bait and the prey proteins brings the fragments of the reporter protein in close proximity to allow them to form a functional reporter protein whose activity can be measured.

Retinoic acid receptor RXR-alpha (Homo sapiens), sequence (P19793 whole entry, looked up, the tested form may be a part): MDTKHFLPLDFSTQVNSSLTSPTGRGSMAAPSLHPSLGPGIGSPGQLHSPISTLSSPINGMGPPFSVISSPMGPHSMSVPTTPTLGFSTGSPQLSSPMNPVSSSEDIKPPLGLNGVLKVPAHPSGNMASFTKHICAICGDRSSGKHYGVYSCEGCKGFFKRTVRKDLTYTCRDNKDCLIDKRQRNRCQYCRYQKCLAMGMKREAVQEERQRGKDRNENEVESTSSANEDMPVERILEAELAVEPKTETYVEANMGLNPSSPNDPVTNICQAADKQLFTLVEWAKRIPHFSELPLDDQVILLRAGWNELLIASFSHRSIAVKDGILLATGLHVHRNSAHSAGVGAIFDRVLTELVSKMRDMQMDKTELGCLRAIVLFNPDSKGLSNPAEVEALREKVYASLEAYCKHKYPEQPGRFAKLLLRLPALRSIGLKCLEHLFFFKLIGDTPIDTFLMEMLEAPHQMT

| SMILES | outcome | AC50 |
| --- | --- | --- |
| OCC(CO)n1cnc(-c2ccc(F)cc2)c1-c1ccnc(Oc2ccccc2)n1 | inactive | – |
| Cn1cnc2c1c(=O)[nH]c(=O)n2C | inactive | – |
| CCCCCCCCCCCCCCOS(=O)(=O)O | inactive | – |
| O=C1OC(c2ccc(O)cc2)(c2ccc(O)cc2)c2ccccc21 | inactive | – |
| CCCCc1nc2cccnc2n1Cc1ccc(-c2ccccc2-c2nnn[nH]2)cc1 | – | 7.85 µM (active) |
| COc1ccc(C(=O)Nc2nc3ccccc3c(NCc3ccccc3)c2C#N)cc1 | inactive | – |
| NCCOCCOCCN | inactive | – |
| O=C1c2c(O)cccc2Cc2cccc(O)c21 | inactive | – |
| O=Cc1ccccc1C=O | inactive | – |
| Cc1ccc(C(C)(C)C)c(O)c1 | inactive | 78.7 µM (active) |
| O=C(O)c1[nH]n(-c2ccc(S(=O)(=O)O)cc2)c(=O)c1N=Nc1ccc(S(=O)(=O)O)cc1 | inactive | – |
| CC(C)(C)c1ccccc1 | inactive | – |
| CCc1nc(N)nc(N)c1-c1ccc(Cl)cc1 | inactive | – |
| CCC(C)N(C)C(=O)c1cc2ccccc2c(-c2ccccc2Cl)n1 (stereo not given) | inactive | – |
| CCCC(=O)O | inactive | – |
| O=C(NS(=O)(=O)/C=C/c1cccs1)c1ccc(F)cc1Br | – | 17.3 µM (active) |
| CC(C)COC(=O)CCCCC(=O)OCC(C)C | inactive | – |
| CCOCCOCCO | inactive | – |
| CSc1ccc(Oc2ccc(S(N)(=O)=O)cc2CN(C)C)cc1C | – | 57.5 µM (active) and 19 µM (active) |

| SMILES | outcome | AC50 |
| --- | --- | --- |
| O=C1NC(=O)C(c2ccccc2)(c2ccccc2)N1 | inactive | – |
| O=C(O)CN(CC(=O)O)CC(=O)O | inactive | – |
| CCCCC(CC)COP(=O)(OCC(CC)CCCC)OCC(CC)CCCC (stereo not given) | inactive | 76.1 µM (active) |
| COC(=O)CCC(=O)OC | inactive | – |
| S=c1[nH]c2ccccc2s1 | inactive | – |
| CC(=O)OC1CC(C)OC(C)O1 (stereo not given) | inactive | – |
| CC(C)c1cccc(C(C)C)c1NC(=O)NS(=O)(=O)c1cc(C(C)(C)O)co1 | inactive | – |
| NC(=Nc1ccccc1)Nc1ccccc1 | – | 11.6 µM (active) |
| CCCCOC(=O)CCCCC(=O)OCCCC | inactive | – |
| N[C@@H](Cc1c[nH]c2ccccc12)C(=O)O | inactive | – |
| O=C(Oc1ccccc1)c1cccc(C(=O)Oc2ccccc2)c1 | inactive | 69.2 µM (active) |
| C#CC(O)C(CC)CCCC (stereo not given) | – | 76.3 µM (active) |
| CCc1cc(C2=C(C(=O)O)N(c3ccccc3C(F)(F)F)S(=O)(=O)c3ccccc32)cc2c1OCO2 | inactive | – |
| Oc1ccccc1O | – | 16 µM (active) and 23.7 µM (active) |
| CC(=O)O[C@]1(C(C)=O)CC[C@H]2[C@@H]3C=C(Cl)C4=CC(=O)[C@@H]5C[C@@H]5[C@]4(C)[C@H]3CC[C@@]21C | – | 82.6 µM (active) |
| CCCCCCC(CCCCCCCCCCC(=O)OCC(COC(C)=O)OC(C)=O)OC(C)=O (stereo not given) | inactive | – |
| CCCCCCCC(=O)OC | inactive | – |
| C=CCc1ccc(OC)c(OC)c1 | inactive | – |
